Assay results published in PubChem BioAssay (NCI).
About 79,000 compounds went through this panel and 15% of them were active in at least one assay; those are over-represented in the sample as a whole. Calls of active or inactive are those of the source. No stated cut-off is given here; in the data, active means growth inhibition above about 70%; inactive means the rest.

Legend:
[1] = NCI Yeast Anticancer Drug Screen. Data for the rad52 strain (AID 147);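 further: 0% = growth of vehicle-treated control cultures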; conditions: S. cerevisiae rad52 mutant growth inhibition, active compounds read high
Summary of the method: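 Here a repair-compromised yeast strain receives each compound; its growth is then quantified and normalised to vehicle-only controls.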

[2] = NCI Yeast Anticancer Drug Screen. Data for the rad50EPP+ strain (AID 151);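 further: 0% = growth of vehicle-treated control cultures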; conditions: S. cerevisiae rad50 mutant strain, active compounds read high
Summary of the method: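 Read-out is yeast growth inhibition relative to vehicle; cells used were the rad50EPP+ strain.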

[3] = NCI Yeast Anticancer Drug Screen. Data for the mgt1 strain (AID 153); conditions: S. cerevisiae mgt1 mutant growth inhibition, active compounds read high
Summary of the method: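 Measured: inhibition of mgt1 yeast growth by compound, normalized to vehicle-treated cultures.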

[4] = NCI Yeast Anticancer Drug Screen. Data for the rad50 strain (AID 155);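 further: 0% = growth of vehicle-only cultures of the same strain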; conditions: S. cerevisiae rad50 strain growth inhibition, active compounds read high
Summary of the method: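 Growth of the mutant yeast was measured after compound exposure and referenced to vehicle-treated cultures.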

[5] = NCI Yeast Anticancer Drug Screen. Data for the mec2-1 strain (AID 157); conditions: S. cerevisiae mec2-1 strain, active compounds read high
Summary of the method: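 Using mec2-1 yeast: add compound, measure growth, express inhibition versus vehicle-treated cultures.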

[6] = NCI Yeast Anticancer Drug Screen. Data for the rad14 strain (AID 159);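 further: 0% = growth of vehicle-treated control cultures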; conditions: S. cerevisiae rad14 strain growth inhibition, active compounds read high
Summary of the method: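 Here, inhibition of yeast growth was measured after compound exposure, using a strain with a genetic defect in DNA damage repair and vehicle-treated cultures as the reference.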

[7] = NCI Yeast Anticancer Drug Screen. Data for the sgs1 mgt1 strain (AID 161);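 further: 0% = growth of cultures given vehicle only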; conditions: S. cerevisiae sgs1 mgt1 strain, active compounds read high
Summary of the method: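 This yeast growth screen uses a strain with defined DNA-repair lesions; compound-treated growth is compared with vehicle-treated growth.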

[8] = NCI Yeast Anticancer Drug Screen. Data for the CLN2oe strain (AID 163);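 further: 0% = growth of vehicle-only control cultures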; conditions: S. cerevisiae CLN2oe strain, active compounds read high
Summary of the method: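 Whole-cell yeast growth assay. A strain engineered for altered cell-cycle control received compound, and inhibition relative to vehicle-treated cultures was recorded.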

[9] = NCI Yeast Anticancer Drug Screen. Data for the cln2 rad14 strain (AID 165);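 further: 0% = growth equal to vehicle treated cultures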; conditions: S. cerevisiae cln2 rad14 strain, active compounds read high
Summary of the method: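 Yeast strain cln2 rad14, bearing defects in cell cycle control and DNA repair, serves as the test system; values reflect growth inhibition compared with vehicle.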

[10] = NCI Yeast Anticancer Drug Screen. Data for the bub3 strain (AID 167); conditions: S. cerevisiae bub3 mutant strain, active compounds read high
Summary of the method: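 Whole-cell yeast assay. The mutant strain was incubated with compounds, and growth inhibition was determined by comparison with vehicle-treated cells.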

[11] = NCI Yeast Anticancer Drug Screen. Data for the wt2 strain (AID 169);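 further: 0% = growth of vehicle-treated yeast cultures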; conditions: S. cerevisiae wt2 strain growth inhibition, active compounds read high
Summary of the method: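 Treated yeast vs. vehicle-treated yeast: growth inhibition determined.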

[12] = NCI Yeast Anticancer Drug Screen. Data for the mlh1 strain (AID 171);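 further: 0% = growth of vehicle-treated control cultures of the same strain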; conditions: S. cerevisiae mlh1 strain growth inhibition, active compounds read high
Summary of the method: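 A yeast strain with a defined genetic lesion serves as the test organism. Cultures receive compound or vehicle, and growth is measured.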

[13] = NCI Yeast Anticancer Drug Screen. Data for the sgs1 strain (AID 173);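 further: 0% = growth of vehicle-only control cultures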; conditions: S. cerevisiae sgs1 mutant, active compounds read high
Summary of the method: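 A genetically defined yeast mutant is incubated with the test compound, and its growth is compared to that of the same strain given vehicle.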

[14] = NCI Yeast Anticancer Drug Screen. Data for the mlh1 rad18 strain (AID 175); conditions: S. cerevisiae mlh1 rad18 strain growth inhibition, active compounds read high
Summary of the method: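 Steps: expose repair-defective yeast to compound; measure growth; express inhibition against vehicle-treated controls.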

[15] = NCI Yeast Anticancer Drug Screen. Data for the rad18 strain (AID 177); conditions: S. cerevisiae rad18 mutant growth inhibition, active compounds read high
Summary of the method: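 Measured value is growth inhibition of a yeast strain bearing a DNA repair alteration, referenced to vehicle-treated cells.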

[16] = NCI Yeast Anticancer Drug Screen. Data for the wt1 strain (AID 149);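 further: 0% = growth of vehicle-treated wt1 cultures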; conditions: S. cerevisiae wt1 strain (SPY 50644) growth inhibition, active compounds read high
Summary of the method: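 Measured: growth of wt1 yeast under compound versus vehicle treatment, reported as inhibition.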

[17] = at 5.0 µM (retest, dose inferred, filed as 0.5)
[18] = at 50.0 µM (retest, dose inferred, filed as 5.0)

Measured: growth inhibition

C[CH2][Sn]([CH2]C)([O]C(=O)C(N)Cc1ccccc1)[O]C(=O)C(N)Cc1ccccc1 (stereo unspecified)
active: [5]; at 50.0 µM 70.5% | [9]; [18] 76% | [10]; [18] 74% | [11]; at 100.0 µM 78%
inactive: [1]; at 1.2 µM 1% | [1]; at 3.7 µM -4% | [1]; at 11.0 µM 2% | [1]; at 33.0 µM 14% | [1]; at 100.0 µM 52% | [2]; at 1.2 µM -13% | [2]; at 3.7 µM -13% | [2]; at 11.0 µM 9% | [2]; at 33.0 µM -28% | [2]; at 100.0 µM -11% | [3]; at 1.2 µM 6% | [3]; at 3.7 µM -2% | [3]; at 11.0 µM 1% | [3]; at 33.0 µM 23% | [3]; at 100.0 µM 56% | [4]; at 1.2 µM 10% | [4]; at 3.7 µM 3% | [4]; [17] 19% | [4]; at 11.0 µM 14% | [4]; at 33.0 µM 15% | [4]; [18] 20% | [4]; at 50.0 µM 55.8% | [4]; at 100.0 µM 54% | [5]; at 1.2 µM 3% | [5]; at 3.7 µM 3% | [5]; [17] 19% | [5]; at 11.0 µM 0% | [5]; at 33.0 µM 3% | [5]; [18] 36% | [5]; at 100.0 µM 49% | [6]; at 1.2 µM -23% | [6]; at 3.7 µM -11% | [6]; at 11.0 µM -17% | [6]; at 33.0 µM -13% | [6]; at 100.0 µM 7% | [7]; [17] -21% | [7]; [18] 59% | [7]; at 50.0 µM 16.1% | [8]; at 1.2 µM 4% | [8]; at 3.7 µM -1% | [8]; at 11.0 µM 10% | [8]; at 33.0 µM 14% | [8]; at 100.0 µM 36% | [9]; [17] 17% | [9]; at 50.0 µM 61.1% | [10]; at 1.2 µM -23% | [10]; at 3.7 µM -25% | [10]; [17] 2% | [10]; at 11.0 µM -39% | [10]; at 33.0 µM -29% | [10]; at 50.0 µM 47.7% | [10]; at 100.0 µM 32% | [11]; at 1.2 µM -15% | [11]; at 3.7 µM -21% | [11]; at 11.0 µM -13% | [11]; at 33.0 µM -2% | [12]; at 1.2 µM 6% | [12]; at 3.7 µM -2% | [12]; at 11.0 µM 1% | [12]; at 33.0 µM 23% | [12]; at 100.0 µM 56% | [13]; at 1.2 µM -8% | [13]; at 3.7 µM 7% | [13]; at 11.0 µM 4% | [13]; at 33.0 µM 0% | [13]; at 100.0 µM 42% | [14]; [17] 17% | [14]; [18] 23% | [14]; at 50.0 µM -22.9% | [15]; at 1.2 µM 3% | [15]; at 3.7 µM 2% | [15]; at 11.0 µM 6% | [15]; at 33.0 µM 22% | [15]; at 100.0 µM 65%

NC1=NNC2(C(N)=N1)c1ccccc1-c1ccccc12
inactive: [1]; at 1.2 µM -18% | [1]; at 3.7 µM -14% | [1]; at 11.0 µM -16% | [1]; at 33.0 µM 16% | [16]; at 1.2 µM 4% | [16]; at 3.7 µM 3% | [16]; at 11.0 µM -4% | [16]; at 33.0 µM 12% | [3]; at 1.2 µM 12% | [3]; at 3.7 µM 6% | [3]; at 11.0 µM 3% | [3]; at 33.0 µM 30% | [4]; at 1.2 µM -7% | [4]; at 3.7 µM -12% | [4]; [17] -32% | [4]; at 11.0 µM -9% | [4]; at 33.0 µM 32% | [5]; at 1.2 µM 11% | [5]; at 3.7 µM 12% | [5]; [17] -1% | [5]; at 11.0 µM 11% | [5]; at 33.0 µM 29% | [5]; [18] 18% | [6]; at 1.2 µM -18% | [6]; at 3.7 µM -22% | [6]; at 11.0 µM -25% | [6]; at 33.0 µM 1% | [7]; [17] -9% | [7]; [18] 43% | [7]; at 50.0 µM 64.5% | [9]; [17] 3% | [9]; [18] 57% | [10]; at 1.2 µM 26% | [10]; at 3.7 µM 25% | [10]; [17] -27% | [10]; at 11.0 µM 26% | [10]; at 33.0 µM 38% | [10]; [18] 54% | [10]; at 50.0 µM 45.1% | [11]; at 1.2 µM -10% | [11]; at 3.7 µM -16% | [11]; at 11.0 µM -18% | [11]; at 33.0 µM -2% | [12]; at 1.2 µM 10% | [12]; at 3.7 µM -2% | [12]; at 11.0 µM 3% | [12]; at 33.0 µM 53% | [13]; at 1.2 µM 12% | [13]; at 3.7 µM 17% | [13]; at 11.0 µM 11% | [13]; at 33.0 µM 33% | [14]; [17] -25%
active: [1]; at 100.0 µM 96% | [16]; at 100.0 µM 97% | [3]; at 100.0 µM 98% | [4]; [18] 93% | [4]; at 50.0 µM 86.2% | [4]; at 100.0 µM 94% | [5]; at 50.0 µM 71.9% | [5]; at 100.0 µM 96% | [6]; at 100.0 µM 97% | [9]; at 50.0 µM 81% | [10]; at 100.0 µM 97% | [11]; at 100.0 µM 97% | [12]; at 100.0 µM 97% | [13]; at 100.0 µM 97% | [14]; [18] 81% | [14]; at 50.0 µM 79.3%
